In article PMC7862700, “An all-to-all approach to the identification of sequence-specific readers for epigenetic DNA modifications on cytosine” one finds binding signal data, which are given here for one sequence.

Holding throughout (experiment): DAPPL (digital affinity profiling via proximity ligation, sequencing); 10 mM Tris-HCl pH 7.5, 50 mM NaCl, 1 mM DTT, 4% glycerol, room temperature, 30 min; GST-TFs on glutathione beads, 16-mer random dsDNA library, 0.1% formaldehyde crosslink after washing; high values mean tight binding
One assay addresses T1, FLI1 (Homo sapiens, UniProt Q01543 1-452).
T1 sequence: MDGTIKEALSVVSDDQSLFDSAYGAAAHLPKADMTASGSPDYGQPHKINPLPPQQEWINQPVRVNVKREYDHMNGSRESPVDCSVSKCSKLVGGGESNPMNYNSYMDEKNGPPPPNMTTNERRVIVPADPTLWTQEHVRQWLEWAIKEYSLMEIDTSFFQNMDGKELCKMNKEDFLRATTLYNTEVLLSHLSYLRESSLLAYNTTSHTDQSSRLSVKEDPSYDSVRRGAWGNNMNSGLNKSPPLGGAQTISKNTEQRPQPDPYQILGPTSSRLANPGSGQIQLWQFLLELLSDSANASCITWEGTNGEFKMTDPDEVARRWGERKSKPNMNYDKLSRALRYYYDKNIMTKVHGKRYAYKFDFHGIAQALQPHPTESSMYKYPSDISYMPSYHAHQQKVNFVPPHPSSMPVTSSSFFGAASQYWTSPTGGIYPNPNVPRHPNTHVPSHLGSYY
The note with it: protein: recombinant; tags: N-terminal GST; dsDNA, one strand shown. A digest of the protocol:
(§1)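 Pools were built from human transcription factors expressed in yeast as GST fusions, captured on glutathione beads and DNA-barcoded, along with a tag-only sample. Incubation with 200 nmole of a 16-mer random double-stranded DNA library lasted 30 min at room temperature in Tris/NaCl/DTT/glycerol buffer, and was followed by washing, 0.1% formaldehyde crosslinking, proximity ligation, PCR amplification and Illumina NextSeq500 sequencing. Binding signal is the quotient of each hexamer's read frequency for a factor and its frequency for the tag-only sample.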

A further assay addresses T2, ELK1 (Homo sapiens, UniProt P19419 1-428).
T2 sequence: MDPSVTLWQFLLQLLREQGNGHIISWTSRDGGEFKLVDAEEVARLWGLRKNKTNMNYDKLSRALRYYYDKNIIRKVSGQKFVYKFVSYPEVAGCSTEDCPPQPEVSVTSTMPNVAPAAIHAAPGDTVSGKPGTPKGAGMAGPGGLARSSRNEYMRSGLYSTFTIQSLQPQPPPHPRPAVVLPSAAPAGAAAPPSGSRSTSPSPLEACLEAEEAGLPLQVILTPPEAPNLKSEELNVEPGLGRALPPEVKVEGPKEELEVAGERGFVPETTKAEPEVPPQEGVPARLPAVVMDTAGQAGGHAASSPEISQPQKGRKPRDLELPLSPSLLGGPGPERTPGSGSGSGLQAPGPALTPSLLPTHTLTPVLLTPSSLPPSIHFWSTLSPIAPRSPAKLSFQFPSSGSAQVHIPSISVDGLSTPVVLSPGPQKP
Particulars: protein: recombinant; tags: N-terminal GST; dsDNA, one strand shown. A digest of the protocol: as §1

Another assay concerns the target T3, GABPA (Homo sapiens, UniProt Q06546 1-454).
T3 sequence: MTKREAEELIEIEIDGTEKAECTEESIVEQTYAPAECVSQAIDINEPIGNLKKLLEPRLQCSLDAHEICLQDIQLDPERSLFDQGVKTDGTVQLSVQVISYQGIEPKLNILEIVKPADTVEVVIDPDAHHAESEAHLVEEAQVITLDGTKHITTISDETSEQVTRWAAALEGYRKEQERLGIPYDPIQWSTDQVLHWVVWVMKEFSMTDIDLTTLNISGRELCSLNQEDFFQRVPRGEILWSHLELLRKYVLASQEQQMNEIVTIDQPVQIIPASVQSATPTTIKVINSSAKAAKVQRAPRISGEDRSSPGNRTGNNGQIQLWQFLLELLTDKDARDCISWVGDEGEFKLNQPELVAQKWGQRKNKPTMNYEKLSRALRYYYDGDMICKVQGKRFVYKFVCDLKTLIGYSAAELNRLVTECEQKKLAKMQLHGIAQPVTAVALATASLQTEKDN
Particulars: protein: recombinant; tags: N-terminal GST; dsDNA, one strand shown. A digest of the protocol: as §1

The next assay has as its target T4, ERG (Homo sapiens, UniProt P11308 1-479).
T4 sequence: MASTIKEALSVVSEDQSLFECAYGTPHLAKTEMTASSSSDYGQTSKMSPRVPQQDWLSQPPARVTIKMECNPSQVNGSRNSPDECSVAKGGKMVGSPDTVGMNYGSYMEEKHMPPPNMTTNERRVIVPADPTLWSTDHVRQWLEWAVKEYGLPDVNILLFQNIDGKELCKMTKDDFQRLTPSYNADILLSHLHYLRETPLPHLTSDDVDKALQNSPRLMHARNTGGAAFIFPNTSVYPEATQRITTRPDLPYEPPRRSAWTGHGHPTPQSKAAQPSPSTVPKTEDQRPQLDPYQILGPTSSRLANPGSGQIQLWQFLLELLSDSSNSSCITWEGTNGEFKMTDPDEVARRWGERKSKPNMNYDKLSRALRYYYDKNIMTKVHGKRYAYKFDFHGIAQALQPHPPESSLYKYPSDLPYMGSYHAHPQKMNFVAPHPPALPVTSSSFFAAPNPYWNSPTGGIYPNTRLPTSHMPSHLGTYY
Particulars: protein: recombinant; tags: N-terminal GST; dsDNA, one strand shown. A digest of the protocol: as §1

The target of another assay is ELF1 (Homo sapiens, UniProt P32519 1-619). The note with it: protein: recombinant; tags: N-terminal GST; dsDNA, one strand shown. A digest of the protocol: as §1
A further assay has as its target T5, EHF (Homo sapiens, UniProt Q9NZC4 1-300).
T5 sequence: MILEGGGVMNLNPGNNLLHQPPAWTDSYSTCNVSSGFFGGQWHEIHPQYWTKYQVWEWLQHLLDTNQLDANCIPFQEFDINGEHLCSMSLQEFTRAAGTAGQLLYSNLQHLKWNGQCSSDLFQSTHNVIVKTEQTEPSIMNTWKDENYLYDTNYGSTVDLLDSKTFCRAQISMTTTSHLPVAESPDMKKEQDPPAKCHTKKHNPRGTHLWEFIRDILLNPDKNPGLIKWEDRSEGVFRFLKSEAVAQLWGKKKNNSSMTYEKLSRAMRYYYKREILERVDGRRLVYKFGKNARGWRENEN
The note with it: protein: recombinant; tags: N-terminal GST; dsDNA, one strand shown. A digest of the protocol: as §1

The next assay has as its target SPI1 (Homo sapiens, UniProt P17947 1-270). Particulars: protein: recombinant; tags: N-terminal GST; dsDNA, one strand shown. A digest of the protocol:
as §1

The target of a further assay is T6, ELK3 (Homo sapiens, UniProt P41970 1-407).
T6 sequence: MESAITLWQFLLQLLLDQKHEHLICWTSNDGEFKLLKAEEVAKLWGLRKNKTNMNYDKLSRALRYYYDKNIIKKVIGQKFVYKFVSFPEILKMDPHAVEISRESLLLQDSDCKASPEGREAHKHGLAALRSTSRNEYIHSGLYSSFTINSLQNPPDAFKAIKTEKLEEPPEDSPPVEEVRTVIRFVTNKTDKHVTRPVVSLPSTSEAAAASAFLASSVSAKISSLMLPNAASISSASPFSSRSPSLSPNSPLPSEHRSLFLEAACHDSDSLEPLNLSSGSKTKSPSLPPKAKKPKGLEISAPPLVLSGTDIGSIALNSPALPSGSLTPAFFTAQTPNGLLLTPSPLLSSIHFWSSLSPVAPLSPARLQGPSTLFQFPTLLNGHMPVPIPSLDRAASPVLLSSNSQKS
The note with it: protein: recombinant; tags: N-terminal GST; dsDNA, one strand shown. A digest of the protocol:
as §1

A further assay has as its target T7, FEV (Homo sapiens, UniProt Q99581 1-238).
T7 sequence: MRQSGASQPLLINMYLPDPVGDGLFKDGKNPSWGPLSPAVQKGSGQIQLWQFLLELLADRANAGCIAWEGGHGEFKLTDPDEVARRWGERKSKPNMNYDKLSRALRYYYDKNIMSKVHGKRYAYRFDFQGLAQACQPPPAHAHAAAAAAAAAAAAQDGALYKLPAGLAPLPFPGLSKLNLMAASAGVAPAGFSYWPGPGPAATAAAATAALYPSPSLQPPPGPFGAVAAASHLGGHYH
The note with it: protein: recombinant; tags: N-terminal GST; dsDNA, one strand shown. A digest of the protocol:
as §1

In a further assay the target is ETV5 (Homo sapiens, UniProt P41161 1-510). The note with it: protein: recombinant; tags: N-terminal GST; dsDNA, one strand shown. A digest of the protocol: as §1
For another assay, the target named is HSF1 (Homo sapiens, UniProt Q00613 1-529). Particulars: protein: recombinant; tags: N-terminal GST; chain copies: 3; dsDNA, one strand shown. A digest of the protocol: as §1
The target in a further assay is T8, SPIC (Homo sapiens, UniProt Q8N5J4 1-248).
T8 sequence: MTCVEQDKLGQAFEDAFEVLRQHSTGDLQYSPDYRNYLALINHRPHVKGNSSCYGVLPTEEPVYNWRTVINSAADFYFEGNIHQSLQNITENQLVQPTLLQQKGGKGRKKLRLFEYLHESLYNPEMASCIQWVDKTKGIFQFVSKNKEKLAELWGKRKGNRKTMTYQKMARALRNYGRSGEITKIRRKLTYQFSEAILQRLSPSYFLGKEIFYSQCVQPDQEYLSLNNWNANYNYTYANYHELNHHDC
Particulars: protein: recombinant; tags: N-terminal GST; dsDNA, one strand shown. A digest of the protocol: as §1

The target in a further assay is ELF4 (Homo sapiens, UniProt Q99607 1-663). Particulars: protein: recombinant; tags: N-terminal GST; dsDNA, one strand shown. A digest of the protocol: as §1
For a further assay, the target named is T9, ELK4 (Homo sapiens, UniProt P28324-2 1-405).
T9 sequence: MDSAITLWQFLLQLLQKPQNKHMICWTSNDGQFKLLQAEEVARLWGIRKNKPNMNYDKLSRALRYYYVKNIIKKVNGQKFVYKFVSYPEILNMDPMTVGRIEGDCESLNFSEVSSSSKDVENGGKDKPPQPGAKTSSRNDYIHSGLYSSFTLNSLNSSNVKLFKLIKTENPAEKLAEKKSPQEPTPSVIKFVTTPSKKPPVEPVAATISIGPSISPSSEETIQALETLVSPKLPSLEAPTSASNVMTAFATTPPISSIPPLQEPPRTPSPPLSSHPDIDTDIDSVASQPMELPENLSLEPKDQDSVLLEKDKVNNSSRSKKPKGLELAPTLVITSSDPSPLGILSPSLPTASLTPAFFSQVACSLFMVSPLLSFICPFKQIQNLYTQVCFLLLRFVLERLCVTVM
The note with it: protein: recombinant; tags: N-terminal GST; dsDNA, one strand shown. A digest of the protocol:
as §1

Another assay concerns the target T10, ETV2 (Homo sapiens, UniProt O00321 1-342).
T10 sequence: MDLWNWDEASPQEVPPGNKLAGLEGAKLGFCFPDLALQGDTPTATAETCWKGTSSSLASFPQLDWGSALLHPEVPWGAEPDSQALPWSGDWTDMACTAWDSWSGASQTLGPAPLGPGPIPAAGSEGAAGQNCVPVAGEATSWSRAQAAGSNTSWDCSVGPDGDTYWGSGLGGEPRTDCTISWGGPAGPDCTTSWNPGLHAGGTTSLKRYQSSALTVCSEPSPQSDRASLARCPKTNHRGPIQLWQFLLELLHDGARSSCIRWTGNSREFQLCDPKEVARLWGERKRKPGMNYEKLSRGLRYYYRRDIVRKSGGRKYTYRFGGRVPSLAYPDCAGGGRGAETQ
The note with it: protein: recombinant; tags: N-terminal GST; dsDNA, one strand shown. A digest of the protocol: as §1

The target in a further assay is T11, ELF3 (Homo sapiens, UniProt P78545 1-371).
T11 sequence: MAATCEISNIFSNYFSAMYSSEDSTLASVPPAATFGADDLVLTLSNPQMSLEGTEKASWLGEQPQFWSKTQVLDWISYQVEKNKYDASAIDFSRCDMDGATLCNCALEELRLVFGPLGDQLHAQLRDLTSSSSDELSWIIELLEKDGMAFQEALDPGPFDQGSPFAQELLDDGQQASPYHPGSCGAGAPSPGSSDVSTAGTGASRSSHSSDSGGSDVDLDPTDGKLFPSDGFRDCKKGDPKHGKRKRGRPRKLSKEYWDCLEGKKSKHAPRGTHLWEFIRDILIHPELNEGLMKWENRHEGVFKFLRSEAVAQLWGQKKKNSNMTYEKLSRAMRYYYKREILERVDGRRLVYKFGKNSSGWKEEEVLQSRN
The note with it: protein: recombinant; tags: N-terminal GST; dsDNA, one strand shown. A digest of the protocol:
as §1

For a further assay, the target named is ETV1 (Homo sapiens, UniProt P50549 1-477). Particulars: protein: recombinant; tags: N-terminal GST; dsDNA, one strand shown. A digest of the protocol:
as §1

Sequence of HSF1 (Q00613 whole entry): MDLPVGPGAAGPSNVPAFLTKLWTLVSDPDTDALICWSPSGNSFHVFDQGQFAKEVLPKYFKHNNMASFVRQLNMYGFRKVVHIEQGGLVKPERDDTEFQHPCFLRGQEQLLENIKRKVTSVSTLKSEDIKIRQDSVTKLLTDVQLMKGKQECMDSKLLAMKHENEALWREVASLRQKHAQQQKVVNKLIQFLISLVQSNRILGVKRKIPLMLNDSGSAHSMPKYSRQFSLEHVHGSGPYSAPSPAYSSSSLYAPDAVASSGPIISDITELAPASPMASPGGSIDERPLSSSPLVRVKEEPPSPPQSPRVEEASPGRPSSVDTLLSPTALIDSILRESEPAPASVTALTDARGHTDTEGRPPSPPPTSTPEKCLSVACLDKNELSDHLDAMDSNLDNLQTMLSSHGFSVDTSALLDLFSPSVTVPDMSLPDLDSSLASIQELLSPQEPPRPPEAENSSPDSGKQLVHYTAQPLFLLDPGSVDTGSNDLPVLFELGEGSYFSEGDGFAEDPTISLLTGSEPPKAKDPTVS
Sequence of ELF1 (P32519 whole entry): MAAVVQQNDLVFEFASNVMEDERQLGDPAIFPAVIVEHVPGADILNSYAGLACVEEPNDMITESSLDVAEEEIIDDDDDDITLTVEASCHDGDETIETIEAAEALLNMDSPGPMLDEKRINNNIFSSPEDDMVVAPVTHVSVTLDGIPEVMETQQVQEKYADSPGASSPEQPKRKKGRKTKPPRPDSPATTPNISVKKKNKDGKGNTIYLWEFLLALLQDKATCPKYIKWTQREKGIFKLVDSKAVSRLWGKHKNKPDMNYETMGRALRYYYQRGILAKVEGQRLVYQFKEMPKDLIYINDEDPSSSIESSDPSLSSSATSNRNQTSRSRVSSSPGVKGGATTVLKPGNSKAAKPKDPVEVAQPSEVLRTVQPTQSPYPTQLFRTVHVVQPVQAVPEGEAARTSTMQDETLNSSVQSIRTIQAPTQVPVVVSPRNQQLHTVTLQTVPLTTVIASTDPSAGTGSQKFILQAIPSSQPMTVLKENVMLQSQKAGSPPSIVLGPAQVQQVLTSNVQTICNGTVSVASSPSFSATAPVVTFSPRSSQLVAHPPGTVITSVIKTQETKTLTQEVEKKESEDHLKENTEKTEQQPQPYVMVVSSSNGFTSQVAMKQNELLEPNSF
Sequence of ELF4 (Q99607 whole entry): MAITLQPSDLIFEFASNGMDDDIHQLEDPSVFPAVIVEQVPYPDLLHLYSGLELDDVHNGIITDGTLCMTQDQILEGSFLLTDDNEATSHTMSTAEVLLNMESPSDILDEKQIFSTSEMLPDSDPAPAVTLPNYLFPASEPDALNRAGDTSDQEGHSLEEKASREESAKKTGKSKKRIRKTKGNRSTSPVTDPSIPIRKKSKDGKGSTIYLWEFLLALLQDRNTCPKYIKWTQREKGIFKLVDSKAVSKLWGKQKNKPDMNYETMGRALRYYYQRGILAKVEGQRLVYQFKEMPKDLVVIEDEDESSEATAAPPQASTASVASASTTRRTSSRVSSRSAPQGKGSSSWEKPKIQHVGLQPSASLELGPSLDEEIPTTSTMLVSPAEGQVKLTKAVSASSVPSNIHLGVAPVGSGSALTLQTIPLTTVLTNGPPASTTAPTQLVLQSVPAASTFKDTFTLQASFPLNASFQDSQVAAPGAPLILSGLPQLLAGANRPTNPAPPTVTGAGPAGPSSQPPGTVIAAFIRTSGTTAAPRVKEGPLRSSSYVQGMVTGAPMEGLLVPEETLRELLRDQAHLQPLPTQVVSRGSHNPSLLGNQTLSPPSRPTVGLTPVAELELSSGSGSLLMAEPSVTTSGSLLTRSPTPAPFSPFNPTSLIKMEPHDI
Sequence of ETV1 (P50549 whole entry): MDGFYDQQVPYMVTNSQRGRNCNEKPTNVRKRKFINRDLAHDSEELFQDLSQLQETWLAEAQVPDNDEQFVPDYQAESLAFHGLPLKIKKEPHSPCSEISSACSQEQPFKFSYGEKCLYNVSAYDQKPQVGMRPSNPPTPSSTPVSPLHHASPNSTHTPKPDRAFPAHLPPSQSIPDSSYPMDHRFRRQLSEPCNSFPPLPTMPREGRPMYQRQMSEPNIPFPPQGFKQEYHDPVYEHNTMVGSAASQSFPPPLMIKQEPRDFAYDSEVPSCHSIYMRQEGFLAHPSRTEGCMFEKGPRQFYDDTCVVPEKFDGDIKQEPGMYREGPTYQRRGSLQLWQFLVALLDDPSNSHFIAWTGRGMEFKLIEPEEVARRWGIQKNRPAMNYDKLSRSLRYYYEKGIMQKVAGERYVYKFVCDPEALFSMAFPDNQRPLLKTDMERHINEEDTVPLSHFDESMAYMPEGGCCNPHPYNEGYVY
Sequence of ETV5 (P41161 whole entry): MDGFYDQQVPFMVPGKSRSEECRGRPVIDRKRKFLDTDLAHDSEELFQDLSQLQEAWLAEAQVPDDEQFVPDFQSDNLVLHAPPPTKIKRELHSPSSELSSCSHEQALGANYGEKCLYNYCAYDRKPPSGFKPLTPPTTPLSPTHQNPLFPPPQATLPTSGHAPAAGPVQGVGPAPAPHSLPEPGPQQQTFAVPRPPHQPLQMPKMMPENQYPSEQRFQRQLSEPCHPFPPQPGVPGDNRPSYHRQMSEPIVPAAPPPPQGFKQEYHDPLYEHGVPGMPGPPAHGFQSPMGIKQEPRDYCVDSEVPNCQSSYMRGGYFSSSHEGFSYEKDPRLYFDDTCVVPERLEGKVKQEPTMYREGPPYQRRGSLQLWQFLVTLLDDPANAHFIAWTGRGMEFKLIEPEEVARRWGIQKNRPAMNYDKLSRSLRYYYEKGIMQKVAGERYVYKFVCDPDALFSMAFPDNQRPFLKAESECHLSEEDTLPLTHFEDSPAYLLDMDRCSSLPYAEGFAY

On to CACGAA, for which the binding signal was 1.05 fold enrichment (6-mer frequency, TF over GST control) with FLI1; 1.15 fold enrichment (6-mer frequency, TF over GST control) in the assay with ELK1; 1.19 fold enrichment (6-mer frequency, TF over GST control) in the assay with GABPA; 1.1 fold enrichment (6-mer frequency, TF over GST control) with ERG; 1.11 fold enrichment (6-mer frequency, TF over GST control) in the assay with ELF1; 1.07 fold enrichment (6-mer frequency, TF over GST control) with EHF. In addition, the binding signal in the assay with SPI1 is 1.06 fold enrichment (6-mer frequency, TF over GST control); in the assay with ELK3, 1.03 fold enrichment (6-mer frequency, TF over GST control); with FEV, 1.09 fold enrichment (6-mer frequency, TF over GST control); in the assay with ETV5, 1.1 fold enrichment (6-mer frequency, TF over GST control); with HSF1 it was 1.39 fold enrichment (6-mer frequency, TF over GST control); with SPIC, 1.12 fold enrichment (6-mer frequency, TF over GST control). Further, the binding signal with ELF4 is 1.2 fold enrichment (6-mer frequency, TF over GST control); with ELK4, 1.3 fold enrichment (6-mer frequency, TF over GST control); with ETV2 it was 1.18 fold enrichment (6-mer frequency, TF over GST control); with ELF3, 1.07 fold enrichment (6-mer frequency, TF over GST control); in the assay with ETV1, 1.14 fold enrichment (6-mer frequency, TF over GST control).
